One sequence from paper PMC7862700, “An all-to-all approach to the identification of sequence-specific readers for epigenetic DNA modifications on cytosine” can be followed below.

What all share (assay): DAPPL (digital affinity profiling via proximity ligation, sequencing); 10 mM Tris-HCl pH 7.5, 50 mM NaCl, 1 mM DTT, 4% glycerol, room temperature, 30 min; GST-TFs on glutathione beads, 16-mer random dsDNA library, 0.1% formaldehyde crosslink after washing; high values mean tight binding
One assay has as its target T1, FEV (Homo sapiens, UniProt Q99581 1-238).
T1 sequence: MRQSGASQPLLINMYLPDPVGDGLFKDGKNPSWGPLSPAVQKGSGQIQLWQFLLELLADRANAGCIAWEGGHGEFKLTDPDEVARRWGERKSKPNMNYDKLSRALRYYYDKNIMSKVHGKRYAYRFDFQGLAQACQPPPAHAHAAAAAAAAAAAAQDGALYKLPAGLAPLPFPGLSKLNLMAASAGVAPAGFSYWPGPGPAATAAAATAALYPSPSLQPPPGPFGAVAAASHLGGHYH
To be noted: protein: recombinant; tags: N-terminal GST; dsDNA, one strand shown. The essentials:
(§1)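 Human transcription factors fused to GST were expressed in yeast, captured on glutathione beads, given DNA barcodes and pooled with a GST-only negative control. Pools were incubated with 200 nmole of a 16-mer random double-stranded DNA library in Tris/NaCl/DTT/glycerol buffer at room temperature for 30 min. They were then washed, crosslinked with 0.1% formaldehyde, proximity-ligated (BsaI/T4 ligase, 1 h, 37 °C), PCR-amplified and sequenced on an Illumina NextSeq500. Binding signal is each 6-mer's read frequency for a factor divided by its frequency for the GST control.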

Another assay has as its target ETV5 (Homo sapiens, UniProt P41161 1-510). To be noted: protein: recombinant; tags: N-terminal GST; dsDNA, one strand shown. The essentials:
as §1

For another assay, the target named is HSF1 (Homo sapiens, UniProt Q00613 1-529). To be noted: protein: recombinant; tags: N-terminal GST; chain copies: 3; dsDNA, one strand shown. In short, it runs like this: as §1
Chain of HSF1 (Q00613 whole entry): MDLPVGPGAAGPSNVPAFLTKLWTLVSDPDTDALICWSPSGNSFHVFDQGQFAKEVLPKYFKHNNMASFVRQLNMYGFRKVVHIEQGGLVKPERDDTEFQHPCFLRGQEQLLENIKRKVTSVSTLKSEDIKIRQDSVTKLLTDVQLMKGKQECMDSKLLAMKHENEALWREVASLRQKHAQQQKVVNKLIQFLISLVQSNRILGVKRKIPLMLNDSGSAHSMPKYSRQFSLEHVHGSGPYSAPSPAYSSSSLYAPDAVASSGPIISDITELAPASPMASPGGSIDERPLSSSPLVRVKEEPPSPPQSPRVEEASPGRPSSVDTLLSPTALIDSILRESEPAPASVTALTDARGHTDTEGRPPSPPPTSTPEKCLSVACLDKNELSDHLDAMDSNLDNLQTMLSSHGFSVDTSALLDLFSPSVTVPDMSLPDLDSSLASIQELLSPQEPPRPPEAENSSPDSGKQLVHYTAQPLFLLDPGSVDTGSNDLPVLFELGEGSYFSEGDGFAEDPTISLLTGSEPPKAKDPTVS
The target in a further assay is T2, SPIC (Homo sapiens, UniProt Q8N5J4 1-248).
T2 sequence: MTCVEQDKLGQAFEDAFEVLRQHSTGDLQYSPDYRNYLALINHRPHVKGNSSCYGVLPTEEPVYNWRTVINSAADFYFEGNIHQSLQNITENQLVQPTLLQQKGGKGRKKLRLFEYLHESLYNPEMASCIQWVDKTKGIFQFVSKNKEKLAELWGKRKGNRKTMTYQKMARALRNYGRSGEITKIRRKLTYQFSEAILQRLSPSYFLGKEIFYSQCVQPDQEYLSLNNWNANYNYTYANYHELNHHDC
The following applies: protein: recombinant; tags: N-terminal GST; dsDNA, one strand shown. The essentials: as §1

A further assay deals with ELF4 (Homo sapiens, UniProt Q99607 1-663). To be noted: protein: recombinant; tags: N-terminal GST; dsDNA, one strand shown. The essentials:
as §1

In a further assay the target is T3, ELK4 (Homo sapiens, UniProt P28324-2 1-405).
T3 sequence: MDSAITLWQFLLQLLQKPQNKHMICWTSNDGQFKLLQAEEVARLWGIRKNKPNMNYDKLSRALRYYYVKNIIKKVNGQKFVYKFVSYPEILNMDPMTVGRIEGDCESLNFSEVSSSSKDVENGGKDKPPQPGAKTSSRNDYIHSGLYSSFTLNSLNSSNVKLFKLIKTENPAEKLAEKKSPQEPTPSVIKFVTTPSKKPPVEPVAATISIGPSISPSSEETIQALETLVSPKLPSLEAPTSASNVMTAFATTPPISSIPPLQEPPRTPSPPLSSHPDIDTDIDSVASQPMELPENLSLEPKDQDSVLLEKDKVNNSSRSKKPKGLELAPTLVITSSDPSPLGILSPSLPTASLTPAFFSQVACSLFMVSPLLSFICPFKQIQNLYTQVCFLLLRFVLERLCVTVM
To be noted: protein: recombinant; tags: N-terminal GST; dsDNA, one strand shown. In short, it runs like this: as §1

In another assay the target is T4, ETV2 (Homo sapiens, UniProt O00321 1-342).
T4 sequence: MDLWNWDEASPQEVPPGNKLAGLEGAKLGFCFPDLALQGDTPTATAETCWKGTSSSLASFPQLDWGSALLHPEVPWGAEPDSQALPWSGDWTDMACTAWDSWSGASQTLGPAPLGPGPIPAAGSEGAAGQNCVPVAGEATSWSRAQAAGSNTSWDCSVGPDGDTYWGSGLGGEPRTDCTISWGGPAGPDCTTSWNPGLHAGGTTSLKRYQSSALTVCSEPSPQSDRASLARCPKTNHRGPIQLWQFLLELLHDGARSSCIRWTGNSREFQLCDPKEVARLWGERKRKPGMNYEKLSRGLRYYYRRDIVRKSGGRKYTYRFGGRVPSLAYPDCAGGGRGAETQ
To be noted: protein: recombinant; tags: N-terminal GST; dsDNA, one strand shown. The essentials: as §1

The target of another assay is T5, ELF3 (Homo sapiens, UniProt P78545 1-371).
T5 sequence: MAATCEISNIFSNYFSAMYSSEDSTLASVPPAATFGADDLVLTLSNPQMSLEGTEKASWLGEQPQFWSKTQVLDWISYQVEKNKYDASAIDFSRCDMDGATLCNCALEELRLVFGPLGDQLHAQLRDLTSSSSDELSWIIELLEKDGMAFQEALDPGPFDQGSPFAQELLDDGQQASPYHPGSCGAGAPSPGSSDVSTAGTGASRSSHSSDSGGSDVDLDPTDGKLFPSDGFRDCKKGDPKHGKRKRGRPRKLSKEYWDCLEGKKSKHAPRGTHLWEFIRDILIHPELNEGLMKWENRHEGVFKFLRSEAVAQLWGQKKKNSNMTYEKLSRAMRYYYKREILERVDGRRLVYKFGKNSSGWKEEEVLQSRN
To be noted: protein: recombinant; tags: N-terminal GST; dsDNA, one strand shown. In short, it runs like this:
as §1

A further assay has as its target CRX (Homo sapiens, UniProt O43186 1-299). The following applies: protein: recombinant; tags: N-terminal GST; dsDNA, one strand shown. In short, it runs like this:
as §1

The target in another assay is ETV1 (Homo sapiens, UniProt P50549 1-477). To be noted: protein: recombinant; tags: N-terminal GST; dsDNA, one strand shown. In short, it runs like this: as §1
Chain of ETV1 (P50549 whole entry): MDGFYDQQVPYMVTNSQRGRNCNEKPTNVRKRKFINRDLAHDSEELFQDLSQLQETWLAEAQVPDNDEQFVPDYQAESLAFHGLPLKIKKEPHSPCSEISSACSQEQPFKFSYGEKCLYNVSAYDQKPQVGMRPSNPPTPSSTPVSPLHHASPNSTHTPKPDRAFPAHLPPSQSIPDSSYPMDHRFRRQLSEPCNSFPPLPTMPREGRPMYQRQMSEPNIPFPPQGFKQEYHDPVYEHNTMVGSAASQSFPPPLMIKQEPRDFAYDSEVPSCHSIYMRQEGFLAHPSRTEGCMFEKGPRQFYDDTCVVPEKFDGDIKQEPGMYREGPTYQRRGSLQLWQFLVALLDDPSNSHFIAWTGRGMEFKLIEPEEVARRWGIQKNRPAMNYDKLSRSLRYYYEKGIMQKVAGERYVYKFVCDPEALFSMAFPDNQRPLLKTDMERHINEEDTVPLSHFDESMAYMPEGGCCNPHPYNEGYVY
The target of a further assay is T6, ERF (Homo sapiens, UniProt P50548 1-548).
T6 sequence: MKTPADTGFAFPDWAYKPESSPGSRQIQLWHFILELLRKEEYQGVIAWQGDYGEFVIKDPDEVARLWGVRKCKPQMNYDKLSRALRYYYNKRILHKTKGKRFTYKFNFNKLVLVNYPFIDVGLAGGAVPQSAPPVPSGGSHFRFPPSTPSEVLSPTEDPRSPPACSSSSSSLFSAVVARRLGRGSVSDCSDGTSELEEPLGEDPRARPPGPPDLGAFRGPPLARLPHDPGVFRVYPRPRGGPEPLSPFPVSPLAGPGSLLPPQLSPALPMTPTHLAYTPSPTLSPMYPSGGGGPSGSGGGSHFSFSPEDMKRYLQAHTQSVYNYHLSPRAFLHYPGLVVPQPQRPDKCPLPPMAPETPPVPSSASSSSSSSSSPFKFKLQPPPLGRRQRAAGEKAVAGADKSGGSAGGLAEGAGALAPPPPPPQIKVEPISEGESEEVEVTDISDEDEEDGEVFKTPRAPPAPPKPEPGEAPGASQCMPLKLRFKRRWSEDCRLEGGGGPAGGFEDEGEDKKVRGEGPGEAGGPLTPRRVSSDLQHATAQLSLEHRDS
To be noted: protein: recombinant; tags: N-terminal GST; dsDNA, one strand shown. The essentials:
as §1

The target of a further assay is T7, ETV3L (Homo sapiens, UniProt Q6ZN32 1-361).
T7 sequence: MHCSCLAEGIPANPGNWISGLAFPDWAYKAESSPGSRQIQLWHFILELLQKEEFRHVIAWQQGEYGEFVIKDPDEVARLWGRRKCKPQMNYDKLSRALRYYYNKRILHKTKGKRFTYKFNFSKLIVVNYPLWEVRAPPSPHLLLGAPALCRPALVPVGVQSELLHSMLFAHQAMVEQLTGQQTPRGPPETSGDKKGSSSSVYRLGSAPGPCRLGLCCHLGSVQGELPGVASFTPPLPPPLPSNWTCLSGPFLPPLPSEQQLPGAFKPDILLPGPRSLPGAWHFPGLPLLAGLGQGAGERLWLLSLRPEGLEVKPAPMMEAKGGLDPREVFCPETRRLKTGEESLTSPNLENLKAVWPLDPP
To be noted: protein: recombinant; tags: N-terminal GST; dsDNA, one strand shown. The essentials:
as §1

A further assay concerns the target T8, ETS2 (Homo sapiens, UniProt P15036 1-469).
T8 sequence: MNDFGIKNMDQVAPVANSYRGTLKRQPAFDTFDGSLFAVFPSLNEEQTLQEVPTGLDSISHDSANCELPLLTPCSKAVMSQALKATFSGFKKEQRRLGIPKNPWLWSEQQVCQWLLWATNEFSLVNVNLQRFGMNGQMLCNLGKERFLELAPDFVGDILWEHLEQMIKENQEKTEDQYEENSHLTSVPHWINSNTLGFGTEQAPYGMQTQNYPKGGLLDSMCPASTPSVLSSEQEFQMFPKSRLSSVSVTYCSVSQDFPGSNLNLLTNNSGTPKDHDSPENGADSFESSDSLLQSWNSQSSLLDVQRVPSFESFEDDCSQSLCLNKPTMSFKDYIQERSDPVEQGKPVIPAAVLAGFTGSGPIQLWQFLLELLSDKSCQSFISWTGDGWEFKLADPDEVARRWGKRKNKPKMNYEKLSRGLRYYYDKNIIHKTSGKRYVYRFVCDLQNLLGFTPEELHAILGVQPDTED
The following applies: protein: recombinant; tags: N-terminal GST; dsDNA, one strand shown. The essentials: as §1

Another assay concerns the target T9, SPDEF (Homo sapiens, UniProt O95238 1-335).
T9 sequence: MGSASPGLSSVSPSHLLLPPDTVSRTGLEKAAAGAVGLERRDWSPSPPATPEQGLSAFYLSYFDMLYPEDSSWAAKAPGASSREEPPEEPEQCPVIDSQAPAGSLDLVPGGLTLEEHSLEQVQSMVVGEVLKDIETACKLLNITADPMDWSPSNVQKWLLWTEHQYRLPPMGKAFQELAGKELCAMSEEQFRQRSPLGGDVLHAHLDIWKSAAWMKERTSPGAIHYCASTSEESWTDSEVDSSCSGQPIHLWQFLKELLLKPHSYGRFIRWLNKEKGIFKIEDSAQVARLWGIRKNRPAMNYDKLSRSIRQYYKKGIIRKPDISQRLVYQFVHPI
To be noted: protein: recombinant; tags: N-terminal GST; dsDNA, one strand shown. In short, it runs like this:
as §1

The next assay addresses T10, ETV7 (Homo sapiens, UniProt Q9Y603 1-341).
T10 sequence: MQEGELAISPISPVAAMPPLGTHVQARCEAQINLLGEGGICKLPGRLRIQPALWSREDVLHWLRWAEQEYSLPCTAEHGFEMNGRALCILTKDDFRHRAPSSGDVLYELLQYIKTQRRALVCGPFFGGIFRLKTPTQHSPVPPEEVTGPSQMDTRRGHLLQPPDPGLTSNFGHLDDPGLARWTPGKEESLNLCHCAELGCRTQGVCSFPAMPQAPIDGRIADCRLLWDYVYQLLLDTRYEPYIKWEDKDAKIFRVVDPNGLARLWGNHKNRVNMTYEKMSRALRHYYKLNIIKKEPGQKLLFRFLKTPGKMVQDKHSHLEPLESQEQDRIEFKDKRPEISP
The following applies: protein: recombinant; tags: N-terminal GST; dsDNA, one strand shown. The essentials: as §1

The next assay has as its target T11, ELF5 (Homo sapiens, UniProt Q9UKW6-2 1-255).
T11 sequence: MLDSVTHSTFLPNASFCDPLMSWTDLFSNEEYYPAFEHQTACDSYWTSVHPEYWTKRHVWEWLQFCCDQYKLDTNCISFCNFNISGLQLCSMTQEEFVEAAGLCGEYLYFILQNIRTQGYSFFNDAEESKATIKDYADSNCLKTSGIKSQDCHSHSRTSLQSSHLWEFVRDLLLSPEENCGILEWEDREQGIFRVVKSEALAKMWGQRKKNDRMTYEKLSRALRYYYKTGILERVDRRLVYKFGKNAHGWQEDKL
To be noted: protein: recombinant; tags: N-terminal GST; dsDNA, one strand shown. The essentials: as §1

Another assay addresses T12, ETV3 (Homo sapiens, UniProt P41162-2 1-143).
T12 sequence: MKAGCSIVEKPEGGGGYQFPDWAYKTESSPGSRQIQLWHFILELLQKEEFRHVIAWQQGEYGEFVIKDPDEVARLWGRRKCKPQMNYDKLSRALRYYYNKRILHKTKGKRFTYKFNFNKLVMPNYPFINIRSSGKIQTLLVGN
The following applies: protein: recombinant; tags: N-terminal GST; dsDNA, one strand shown. In short, it runs like this:
as §1

For the next assay, the target named is ETV6 (Homo sapiens, UniProt P41212 1-452). The following applies: protein: recombinant; tags: N-terminal GST; dsDNA, one strand shown. In short, it runs like this: as §1
Chain of ETV6 (P41212 whole entry): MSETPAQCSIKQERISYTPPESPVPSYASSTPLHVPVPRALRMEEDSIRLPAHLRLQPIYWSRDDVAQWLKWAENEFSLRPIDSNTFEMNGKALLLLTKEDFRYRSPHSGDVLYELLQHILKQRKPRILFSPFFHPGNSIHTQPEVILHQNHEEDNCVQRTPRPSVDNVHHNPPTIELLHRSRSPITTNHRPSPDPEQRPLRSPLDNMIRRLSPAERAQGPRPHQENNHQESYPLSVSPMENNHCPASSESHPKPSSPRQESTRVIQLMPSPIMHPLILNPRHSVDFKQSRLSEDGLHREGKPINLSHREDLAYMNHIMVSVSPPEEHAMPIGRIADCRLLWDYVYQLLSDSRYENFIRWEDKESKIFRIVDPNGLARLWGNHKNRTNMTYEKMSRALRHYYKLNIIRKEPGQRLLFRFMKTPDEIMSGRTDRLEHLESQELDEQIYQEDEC

Chain of ELF4 (Q99607 whole entry): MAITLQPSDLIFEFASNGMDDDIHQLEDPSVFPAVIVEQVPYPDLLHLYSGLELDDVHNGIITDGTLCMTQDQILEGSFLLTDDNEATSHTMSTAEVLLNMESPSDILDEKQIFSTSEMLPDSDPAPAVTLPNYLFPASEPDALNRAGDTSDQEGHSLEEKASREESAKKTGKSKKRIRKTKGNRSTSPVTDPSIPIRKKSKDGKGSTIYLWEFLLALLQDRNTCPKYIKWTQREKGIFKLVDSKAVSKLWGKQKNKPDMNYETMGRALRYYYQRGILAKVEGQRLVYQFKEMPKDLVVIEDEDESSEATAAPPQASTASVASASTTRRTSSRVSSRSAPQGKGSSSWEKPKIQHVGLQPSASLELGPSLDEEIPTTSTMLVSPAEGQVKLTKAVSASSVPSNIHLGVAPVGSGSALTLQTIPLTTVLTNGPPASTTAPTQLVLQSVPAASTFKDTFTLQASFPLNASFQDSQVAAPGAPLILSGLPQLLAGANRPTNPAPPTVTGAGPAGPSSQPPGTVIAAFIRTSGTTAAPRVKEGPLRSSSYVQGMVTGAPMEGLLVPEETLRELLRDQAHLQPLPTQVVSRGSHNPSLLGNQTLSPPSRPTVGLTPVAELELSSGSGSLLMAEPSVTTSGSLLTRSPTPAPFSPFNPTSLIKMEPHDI
Chain of CRX (O43186 whole entry): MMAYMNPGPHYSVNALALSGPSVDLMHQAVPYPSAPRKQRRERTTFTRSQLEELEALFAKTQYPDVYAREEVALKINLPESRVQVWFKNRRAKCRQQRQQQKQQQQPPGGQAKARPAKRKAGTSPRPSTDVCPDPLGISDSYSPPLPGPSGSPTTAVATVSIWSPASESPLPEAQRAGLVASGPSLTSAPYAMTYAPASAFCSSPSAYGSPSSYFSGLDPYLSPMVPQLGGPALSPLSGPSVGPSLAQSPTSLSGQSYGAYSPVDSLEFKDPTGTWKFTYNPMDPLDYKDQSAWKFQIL
Chain of ETV5 (P41161 whole entry): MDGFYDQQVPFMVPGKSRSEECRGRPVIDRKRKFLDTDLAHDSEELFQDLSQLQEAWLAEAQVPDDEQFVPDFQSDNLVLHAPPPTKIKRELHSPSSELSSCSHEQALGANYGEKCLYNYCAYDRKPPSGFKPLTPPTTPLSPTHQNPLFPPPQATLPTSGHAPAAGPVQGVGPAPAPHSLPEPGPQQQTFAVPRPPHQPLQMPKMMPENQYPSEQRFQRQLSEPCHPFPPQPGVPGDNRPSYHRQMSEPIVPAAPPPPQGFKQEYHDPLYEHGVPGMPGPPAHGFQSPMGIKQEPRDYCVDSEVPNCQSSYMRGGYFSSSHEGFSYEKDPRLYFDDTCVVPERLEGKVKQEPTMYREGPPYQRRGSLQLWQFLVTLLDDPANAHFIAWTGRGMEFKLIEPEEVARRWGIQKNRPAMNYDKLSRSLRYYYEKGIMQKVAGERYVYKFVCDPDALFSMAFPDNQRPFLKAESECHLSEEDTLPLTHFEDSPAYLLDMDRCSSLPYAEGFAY

Turning to ATAGAT, the binding signal with FEV is 1.15 fold enrichment (6-mer frequency, TF over GST control); with ETV5, 1.11 fold enrichment (6-mer frequency, TF over GST control); with HSF1, 1.42 fold enrichment (6-mer frequency, TF over GST control); with SPIC it was 1.2 fold enrichment (6-mer frequency, TF over GST control); with ELF4 it was 1.17 fold enrichment (6-mer frequency, TF over GST control); with ELK4, 1.13 fold enrichment (6-mer frequency, TF over GST control). Besides, the binding signal with ETV2 is 1.19 fold enrichment (6-mer frequency, TF over GST control); with ELF3, 1.13 fold enrichment (6-mer frequency, TF over GST control); with CRX, 1.49 fold enrichment (6-mer frequency, TF over GST control); with ETV1, 1.19 fold enrichment (6-mer frequency, TF over GST control); with ERF, 1.2 fold enrichment (6-mer frequency, TF over GST control); with ETV3L it was 1.25 fold enrichment (6-mer frequency, TF over GST control). Also, the binding signal with ETS2 was 1.12 fold enrichment (6-mer frequency, TF over GST control); in the assay with SPDEF, 1.27 fold enrichment (6-mer frequency, TF over GST control); with ETV7 it was 1.17 fold enrichment (6-mer frequency, TF over GST control); with ELF5, 1.18 fold enrichment (6-mer frequency, TF over GST control); with ETV3 it was 1.01 fold enrichment (6-mer frequency, TF over GST control); with ETV6, 1.15 fold enrichment (6-mer frequency, TF over GST control).
